Shown are actives, neighbours in structure and some others; about 2.8% of the full set was active somewhere.
WRN inhibitor: inhibitors of human WRN helicase. AID 651768. WRN helicase unwinding, fluorescent forked duplex, kinetic. Potency, µM (top dose mostly 114 µM), inactives show at the top dose activity change, negative = inhibition, most hits filed as inhibitors. Q14191. 0.46% of 360,000 active; note: potency is the fitted concentration of half-maximal effect; % is set by controls: 0 for no effect and ±100 for the full control effect; nearly all actives have a fitted effect of over 55% in size
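Primary qHTS, 1536-well format. 20 nM WRN + compound, 15 min RT; start with 100 nM forked fluorophore/quencher duplex, 2 mM ATP (final); kinetic read ex 525/em 598 nm.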
Pol beta inh: DNA polymerase beta (human) inhibition. Potency, µM (series often up to 114 µM), without a hit: at the highest dose activity change, negative = inhibition, most hits filed as inhibitors. 1.3% of 340,000 active. Pol beta primer extension/strand displacement, fluorescence kinetic; note: potency is the fitted concentration of half-maximal effect; % is set by controls: 0 for no effect and ±100 for the full control effect
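Enzyme-only controls used 10 nM Pol beta; buffer lacking enzyme served as negative control. Compound preincubated 15 min, then 50 nM substrate added; 0 and 10 min reads at room temperature.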
POLH inh: DNA polymerase eta (human) inhibition; recombinant Pol eta, fluorescent DNA replication assay; Q9Y253; 1.2% of 390,000 active; Potency, µM (top dose mostly 114 µM), inactives show top-dose activity change, negative = inhibition, actives largely listed as inhibitors; AID 588591; note: potency is the fitted concentration of half-maximal effect; % is set by controls: 0 for no effect and ±100 for the full control effect
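Pol eta (10 nM) was preincubated with compounds for 15 min at room temperature, after which fluorescent replication substrate (50 nM final) was added to start the reaction. Fluorescence was read kinetically at 0 and 10 min.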
Pol kappa inh: inhibitors of human DNA polymerase kappa; Q9UBT6; purified Pol kappa, fluorescent DNA synthesis assay, 10 min; Potency, µM (doses to about 107 µM), for inactives: at the top dose activity, negative = inhibition, most hits filed as inhibitors; 0.53% of 400,000 active; AID 588579; note: potency is the fitted concentration of half-maximal effect; % is set by controls: 0 for no effect and ±100 for the full control effect
Target sequence (Q9UBT6 whole entry, looked up): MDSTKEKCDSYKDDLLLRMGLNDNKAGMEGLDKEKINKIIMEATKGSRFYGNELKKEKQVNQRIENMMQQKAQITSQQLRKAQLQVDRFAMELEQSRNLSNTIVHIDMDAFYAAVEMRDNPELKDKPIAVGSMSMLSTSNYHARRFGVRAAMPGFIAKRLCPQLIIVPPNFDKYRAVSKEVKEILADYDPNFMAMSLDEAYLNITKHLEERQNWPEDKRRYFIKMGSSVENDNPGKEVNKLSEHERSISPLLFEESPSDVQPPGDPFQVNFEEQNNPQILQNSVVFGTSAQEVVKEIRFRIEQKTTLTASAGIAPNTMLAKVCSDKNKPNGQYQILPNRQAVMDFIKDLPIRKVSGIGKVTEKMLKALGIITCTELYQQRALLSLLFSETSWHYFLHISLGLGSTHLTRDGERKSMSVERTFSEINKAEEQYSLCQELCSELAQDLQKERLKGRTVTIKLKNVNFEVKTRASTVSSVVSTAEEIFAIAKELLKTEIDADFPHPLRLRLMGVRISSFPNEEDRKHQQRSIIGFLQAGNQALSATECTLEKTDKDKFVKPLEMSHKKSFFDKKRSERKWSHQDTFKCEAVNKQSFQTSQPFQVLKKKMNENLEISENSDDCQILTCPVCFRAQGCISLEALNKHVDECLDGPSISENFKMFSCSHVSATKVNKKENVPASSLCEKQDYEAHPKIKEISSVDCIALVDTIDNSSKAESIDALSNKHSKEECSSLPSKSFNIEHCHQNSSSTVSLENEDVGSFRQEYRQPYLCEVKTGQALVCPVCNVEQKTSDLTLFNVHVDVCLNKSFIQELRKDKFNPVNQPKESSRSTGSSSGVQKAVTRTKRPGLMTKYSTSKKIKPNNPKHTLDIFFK
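Pol kappa 10 nM + cpd, 15 min RT; start w/ substrate 50 nM final; fluorescence kinetic read, 0 and 10 min. Neg ctrl: buffer, no enzyme.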
Pol iota inh: DNA polymerase iota (human) inhibition; Q9UNA4; Pol iota fluorescent replication assay, 10 min; Potency, µM (series often up to 115 µM), without a hit: at the highest dose activity, negative = inhibition, usual class: inhibitors; 1% of 390,000 active; note: potency is the fitted concentration of half-maximal effect
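Fluorescent replication assay read twice, at 0 min and 10 min after adding 50 nM (final) substrate. Enzyme (10 nM) and compounds were first incubated 15 min at room temperature; enzyme-free buffer wells were negative controls.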
PI5P4K alpha inh: inhibitors of human PI5P4K alpha; P48426; PI5P4Kalpha enzyme, ADP-Glo luminescence, 60 min; stronger effect = lower value; max response, %; 1.2% of 330,000 active; AID 652105; active = max response of -50% or lower; inconclusive = between -30% and -50%; inactive = -30% or higher; note: value at the top dose of about 77 µM; % is set by controls: 0 for no effect and ±100 for the full control effect
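Quantitative HTS of the MLSMR library against PI5P4Kalpha with substrate. ATP added last at 5 microM final; room temperature, 60 minutes. Remaining ATP depleted, ADP converted and read as luminescence.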
* = called active by the depositor; ! = not active in a repeat; [ ] = remark or other dose. Unless noted, calls come from the whole dose curve; as a rule, active = well fitted curve in the direction sought with a large enough effect; inconclusive = small, poorly fitted or top-dose-only effect, or another doubt; inactive = no such curve, though single readings can be large; an effect the other way counts as inactive or inconclusive.

O=c1c(-c2cccs2)nc2cnc(N3CCNCC3)nc2n1Cc1cccs1 was read as Pol kappa inh 32µM*.
Screening Cc1ccc(NC(=O)CN2C(=O)S/C(=C\c3cc(C)n(C)c3C)C2=O)cc1 returned WRN inhibitor -4%, Pol beta inh 4%, POLH inh 6%, Pol kappa inh 0% and Pol iota inh 8%.
CCn1c(C)nc2cc(C(=O)NNC(=O)CCC3CCCCC3)ccc21 was read as WRN inhibitor 2%, Pol beta inh 19%, POLH inh -10%, Pol kappa inh -8%, Pol iota inh 127% and PI5P4K alpha inh -4.
`CN(C1CCCCC1)S(=O)(=O)c1cc2c3c(c1)CCN3C(=O)CC2` gave WRN inhibitor -5%, POLH inh -19%, Pol kappa inh 2%, Pol iota inh -29% and PI5P4K alpha inh -1.
CCOc1cccc(-c2nn3c(-c4ccco4)nnc3s2)c1 was read as WRN inhibitor -4%, Pol beta inh 7%, POLH inh 20µM*, Pol kappa inh 5%, Pol iota inh 22% and PI5P4K alpha inh 9.
`CCOC(=O)C1CCCN(C(=O)c2cc3cc(OC)c(OC)cc3[nH]2)C1` (stereo unspecified) gave WRN inhibitor -6%, Pol beta inh 6%, POLH inh -20%, Pol kappa inh -9%, Pol iota inh 130% and PI5P4K alpha inh -6.
For O=C(CSc1nnc(SCc2cccc3ccccc23)s1)c1ccc2c(c1)OCO2 the results were WRN inhibitor -8%, Pol beta inh 21%, POLH inh 1%, Pol kappa inh -22%, Pol iota inh 7% and PI5P4K alpha inh inconclusive.
For NS(=O)(=O)c1ccc(N/N=C/c2ccc(O)cc2O)c([N+](=O)[O-])c1 the results were WRN inhibitor inconclusive, Pol beta inh 25µM*, POLH inh inconclusive, Pol kappa inh inconclusive, Pol iota inh 50µM* and PI5P4K alpha inh -11.
Screening COc1ccc(C(=O)OCc2cc(=O)oc3cc(C)ccc23)cc1S(=O)(=O)N1CCOCC1 returned WRN inhibitor 0%, POLH inh 2% and PI5P4K alpha inh -9.
For Cc1cc(C)nc(NC(=O)c2ccc([N+](=O)[O-])o2)n1 the results were WRN inhibitor -10%, Pol beta inh -27%, POLH inh inconclusive, Pol kappa inh -34%, Pol iota inh 71µM* and PI5P4K alpha inh -19.
Screening CCc1ccc(C(=O)O)cc1 returned WRN inhibitor -17%, Pol beta inh 17%, POLH inh -6%, Pol kappa inh -5%, Pol iota inh 130% and PI5P4K alpha inh -2.
`COc1cccc(C2CC(c3ccccc3)=NN2S(=O)(=O)c2ccc(C)cc2)c1OC` (stereo unspecified) gave WRN inhibitor inconclusive, Pol beta inh 50µM*, POLH inh inconclusive, Pol kappa inh -32%, Pol iota inh -13% and PI5P4K alpha inh -3.
Screening COc1ccc(CNC(=O)COC(=O)c2cc(-c3ccco3)nc3ccccc23)cc1 returned Pol beta inh 7.1µM*.
CCCCC(=O)N/N=C/c1ccc(-c2ccc([N+](=O)[O-])cc2)o1 was read as WRN inhibitor -2%, Pol beta inh -17%, POLH inh -2%, Pol kappa inh -16%, Pol iota inh 39% and PI5P4K alpha inh -5.
For NC(=O)c1cc([N+](=O)[O-])ccc1NCCN1C(=O)c2ccc(C(=O)O)cc2C1=O the results were WRN inhibitor -19%, Pol beta inh 7%, POLH inh -4%, Pol kappa inh -7%, Pol iota inh inconclusive and PI5P4K alpha inh -87*.
Screening O=C(O)/C=C/c1ccc(S(=O)(=O)N2CCN(CCN3C(=O)C4C5C=CC(C5)C4C3=O)CC2)cc1 (stereo unspecified) returned WRN inhibitor 6%, Pol beta inh 3%, POLH inh -4%, Pol kappa inh 0%, Pol iota inh 9% and PI5P4K alpha inh 1.
For Nc1ccc2c(S(=O)(=O)O)cccc2c1S(=O)(=O)O the results were WRN inhibitor -19%, POLH inh -19%, Pol kappa inh -15%, Pol iota inh inconclusive and PI5P4K alpha inh -18.
Screening COc1ccccc1CN(Cc1cc2cc3c(cc2[nH]c1=O)OCCO3)Cc1nnnn1Cc1ccco1 returned WRN inhibitor -7%, Pol beta inh 14µM*, POLH inh 32µM*, Pol kappa inh inconclusive and Pol iota inh inconclusive.
For Cn1nc([N+](=O)[O-])nc1S(C)(=O)=O the results were WRN inhibitor -4%, Pol beta inh 89µM*, POLH inh -4%, Pol kappa inh inconclusive, Pol iota inh inconclusive and PI5P4K alpha inh -11.
CCC1Nc2ncnc(N3CCCCC3)c2N(Cc2ccccc2)C1=O (stereo unspecified) was read as WRN inhibitor 7%[11.6 µM], POLH inh 89µM*, Pol kappa inh 2%, Pol iota inh inconclusive and PI5P4K alpha inh -3.
Cc1ccc(OCC(=O)Nc2ccc3c(c2)C(=O)NC3=O)cc1 was read as WRN inhibitor 1%, Pol beta inh 32µM*, POLH inh -5%, Pol kappa inh 4%, Pol iota inh -7% and PI5P4K alpha inh 1.
Screening Cc1nc2nc(NC(=O)c3ccc(C(C)(C)C)cc3)[nH]n2c(=O)c1Cc1ccccc1 returned Pol beta inh -1%, POLH inh -1%, Pol kappa inh -19% and Pol iota inh 2%.
For C#CCOCCOCCOCCNc1nc(N2CCN(C(=O)C(Cc3ccc(O)cc3)n3cc(C(N)CC(C)C)nn3)CC2)nc(N2CCN(C(=O)C(Cc3cc4ccccc4[nH]3)n3cc(C(N)Cc4ccc(O)cc4)nn3)CC2)n1 (stereo unspecified) the results were Pol beta inh 35µM*.
`Cc1ccc(Cn2c(C(C)Nc3nc(-c4ccc(C)cc4)cs3)nc3cc(Cl)c(Cl)cc32)cc1` (stereo unspecified) gave WRN inhibitor inconclusive, Pol beta inh 32µM*, POLH inh -28%, Pol kappa inh -13%, Pol iota inh -15% and PI5P4K alpha inh 1.
O=c1[nH]c(-c2ccc(Cl)cc2)cs1 was read as WRN inhibitor -6%, Pol beta inh 7%, POLH inh -9%, Pol kappa inh -8%, Pol iota inh 9% and PI5P4K alpha inh 1.
Screening CC(C)C(NC(=O)c1ccccc1Br)c1ccccc1 (stereo unspecified) returned WRN inhibitor -3%, Pol beta inh -8%, POLH inh -1%, Pol kappa inh 3%, Pol iota inh 43% and PI5P4K alpha inh 5.
For CC1CCC(C(=O)NNC(=O)c2cc(-c3ccco3)[nH]n2)CC1 (stereo unspecified) the results were WRN inhibitor -8%, Pol beta inh 0%, POLH inh -4%, Pol kappa inh 1%, Pol iota inh 16% and PI5P4K alpha inh -3.
For COC(=O)c1ccc(N2C(c3cc(OC)cc(OC)c3)=Cc3ccc(-c4ccc(C(N)=O)cc4)cc3C2CC(=O)C2CC2)cc1 (stereo unspecified) the results were WRN inhibitor -3% and PI5P4K alpha inh 8.
`COc1ccc(-c2cc3c(=O)n(CC(=O)Nc4cc(C)ccc4C)ccn3n2)cc1` gave Pol beta inh 45µM*, Pol kappa inh -7%[60.1 µM] and Pol iota inh 11%.
